# Publication PMC11006913
# Where a chain is given by its changes, count along the chain named.
# Legend:
# Test in all cases: PBM; 200 nM protein, PBS
# Conditions in all cases: dsDNA, one strand shown
# VENTX [1] = target: T1, VENTX (Homo sapiens, UniProt O95231 78-163, R121Q)
# T1 sequence: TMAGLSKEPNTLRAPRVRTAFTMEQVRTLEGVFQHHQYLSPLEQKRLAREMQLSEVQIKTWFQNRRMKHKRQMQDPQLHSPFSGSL
# VENTX [2] = target: T2, VENTX (Homo sapiens, UniProt O95231 78-163)
# T2 sequence: T1 sequence with Q44R
# VENTX [3] = target: T3, VENTX (Homo sapiens, UniProt O95231 78-163, Y115F)
# T3 sequence: T1 sequence with Y38F, Q44R
# ALX4 [4] = target: ALX4 (Homo sapiens, UniProt Q9H161 200-286)
# ALX4 (Homo sapiens, UniProt Q9H161 200-286), sequence (Q9H161 200-286): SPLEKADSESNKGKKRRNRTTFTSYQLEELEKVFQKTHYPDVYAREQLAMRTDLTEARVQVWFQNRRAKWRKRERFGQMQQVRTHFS
# ALX4 [5] = target: ALX4 (Homo sapiens, UniProt Q9H161 200-286, Q225E)
# ALX4 (Homo sapiens, UniProt Q9H161 200-286, Q225E), sequence (Q9H161 200-286 Q225E): as the sequence (Q9H161 200-286) above, with Q26E counted along it
# HOXA2 [6] = target: HOXA2 (Homo sapiens, UniProt O43364 129-215, R185T)
# HOXA2 (Homo sapiens, UniProt O43364 129-215, R185T), sequence (O43364 129-215 R185T): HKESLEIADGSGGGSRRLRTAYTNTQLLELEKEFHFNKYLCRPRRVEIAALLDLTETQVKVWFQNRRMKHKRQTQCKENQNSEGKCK
# ALX3 [7] = target: ALX3 (Homo sapiens, UniProt O95076 139-225, N203Q)
# ALX3 (Homo sapiens, UniProt O95076 139-225, N203Q), sequence (O95076 139-225 N203Q): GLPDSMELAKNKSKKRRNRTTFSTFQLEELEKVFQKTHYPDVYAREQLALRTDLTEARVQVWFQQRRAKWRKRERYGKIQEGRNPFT
# HOXA2 [8] = target: HOXA2 (Homo sapiens, UniProt O43364 129-215, R185K)
# HOXA2 (Homo sapiens, UniProt O43364 129-215, R185K), sequence (O43364 129-215 R185K): as the sequence (O43364 129-215 R185T) above, with T57K counted along it
# ALX3 [9] = target: ALX3 (Homo sapiens, UniProt O95076 139-225)
# ALX3 (Homo sapiens, UniProt O95076 139-225), sequence (O95076 139-225): as the sequence (O95076 139-225 N203Q) above, with Q65N counted along it
# ALX3 [10] = target: ALX3 (Homo sapiens, UniProt O95076 139-225, L168Q)
# ALX3 (Homo sapiens, UniProt O95076 139-225, L168Q), sequence (O95076 139-225 L168Q): as the sequence (O95076 139-225 N203Q) above, with L30Q, Q65N counted along it
# ALX3 [11] = target: ALX3 (Homo sapiens, UniProt O95076 139-225, L168V)
# ALX3 (Homo sapiens, UniProt O95076 139-225, L168V), sequence (O95076 139-225 L168V): as the sequence (O95076 139-225 N203Q) above, with L30V, Q65N counted along it
# HOXA2 [12] = target: HOXA2 (Homo sapiens, UniProt O43364 129-215, Y150S)
# HOXA2 (Homo sapiens, UniProt O43364 129-215, Y150S), sequence (O43364 129-215 Y150S): as the sequence (O43364 129-215 R185T) above, with Y22S, T57R counted along it
# ALX3 [13] = target: ALX3 (Homo sapiens, UniProt O95076 139-225, N203S)
# ALX3 (Homo sapiens, UniProt O95076 139-225, N203S), sequence (O95076 139-225 N203S): as the sequence (O95076 139-225 N203Q) above, with Q65S counted along it
# HOXA2 [14] = target: HOXA2 (Homo sapiens, UniProt O43364 129-215)
# HOXA2 (Homo sapiens, UniProt O43364 129-215), sequence (O43364 129-215): as the sequence (O43364 129-215 R185T) above, with T57R counted along it
# HOXA7 [15] = target: HOXA7 (Homo sapiens, UniProt P31268 116-202)
# HOXA7 (Homo sapiens, UniProt P31268 116-202), sequence (P31268 116-202): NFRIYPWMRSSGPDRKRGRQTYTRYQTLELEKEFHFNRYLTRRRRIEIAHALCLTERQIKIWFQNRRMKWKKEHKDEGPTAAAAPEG
# MSX2 [16] = target: MSX2 (Homo sapiens, UniProt P35548 130-214, R199I)
# MSX2 (Homo sapiens, UniProt P35548 130-214, R199I), sequence (P35548 130-214 R199I): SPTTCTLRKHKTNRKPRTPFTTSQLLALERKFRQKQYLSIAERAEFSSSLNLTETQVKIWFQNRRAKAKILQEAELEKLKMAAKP
# MSX2 [17] = target: MSX2 (Homo sapiens, UniProt P35548 130-214)
# MSX2 (Homo sapiens, UniProt P35548 130-214), sequence (P35548 130-214): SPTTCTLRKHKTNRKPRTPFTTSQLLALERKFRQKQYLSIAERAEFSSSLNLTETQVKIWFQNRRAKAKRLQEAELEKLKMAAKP
# MSX2 [18] = target: MSX2 (Homo sapiens, UniProt P35548 130-214, F161Y)
# MSX2 (Homo sapiens, UniProt P35548 130-214, F161Y), sequence (P35548 130-214 F161Y): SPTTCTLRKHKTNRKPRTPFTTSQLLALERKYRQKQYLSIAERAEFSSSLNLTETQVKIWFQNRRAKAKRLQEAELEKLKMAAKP
# HOXA7 [19] = target: HOXA7 (Homo sapiens, UniProt P31268 116-202, W177C)
# HOXA7 (Homo sapiens, UniProt P31268 116-202, W177C), sequence (P31268 116-202 W177C): as the sequence (P31268 116-202) above, with W62C counted along it
# PAX4 [20] = target: T4, PAX4 (Homo sapiens, UniProt O43316 9-242, R200K)
# T4 sequence: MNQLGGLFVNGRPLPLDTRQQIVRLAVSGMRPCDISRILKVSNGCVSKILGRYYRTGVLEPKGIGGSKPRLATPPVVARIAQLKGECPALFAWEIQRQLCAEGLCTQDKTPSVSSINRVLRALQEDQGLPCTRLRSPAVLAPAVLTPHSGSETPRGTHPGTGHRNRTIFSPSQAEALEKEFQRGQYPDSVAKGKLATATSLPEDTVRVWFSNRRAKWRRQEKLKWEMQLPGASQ
# PAX4 [21] = target: T5, PAX4 (Homo sapiens, UniProt O43316 9-242)
# T5 sequence: T4 sequence with K192R
# HOXB9 [22] = target: HOXB9 (Homo sapiens, UniProt P17482 171-250)
# HOXB9 (Homo sapiens, UniProt P17482 171-250), sequence (P17482 171-250): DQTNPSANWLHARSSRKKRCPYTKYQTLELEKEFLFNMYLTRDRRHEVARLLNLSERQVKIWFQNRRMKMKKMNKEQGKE
# PAX4 [23] = target: T6, PAX4 (Homo sapiens, UniProt O43316 9-242, R200Q)
# T6 sequence: T4 sequence with K192Q
# PAX4 [24] = target: T7, PAX4 (Homo sapiens, UniProt O43316 9-242, F177V)
# T7 sequence: T4 sequence with F169V, K192R
# PAX4 [25] = target: T8, PAX4 (Homo sapiens, UniProt O43316 9-242, F177Y)
# T8 sequence: T4 sequence with F169Y, K192R
# HOXB9 [26] = target: HOXB9 (Homo sapiens, UniProt P17482 171-250, R186Q)
# HOXB9 (Homo sapiens, UniProt P17482 171-250, R186Q), sequence (P17482 171-250 R186Q): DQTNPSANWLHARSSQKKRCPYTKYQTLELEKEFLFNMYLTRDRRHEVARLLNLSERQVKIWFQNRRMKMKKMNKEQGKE
# PAX4 [27] = target: T9, PAX4 (Homo sapiens, UniProt O43316 9-242, R227W)
# T9 sequence: T4 sequence with K192R, R219W
# NKX2-6 = target: T10, NKX2-6 (Homo sapiens, UniProt A6NCS4 118-204, R150C)
# T10 sequence: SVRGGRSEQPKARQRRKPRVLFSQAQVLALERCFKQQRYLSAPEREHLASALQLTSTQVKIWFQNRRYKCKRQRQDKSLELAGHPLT
sequence,measurement,setting,value
AAATTGAT,binding signal,VENTX [1],"10.3 upbm affinity estimate (log intensity, higher = more binding, comparable within an allelic series)"
same,binding signal,VENTX [2],"10.7 upbm affinity estimate (log intensity, higher = more binding, comparable within an allelic series)"
same,binding signal,VENTX [3],"9.99 upbm affinity estimate (log intensity, higher = more binding, comparable within an allelic series)"
CCCAGAGG,binding signal,VENTX [1],"7.95 upbm affinity estimate (log intensity, higher = more binding, comparable within an allelic series)"
same,binding signal,VENTX [2],"7.77 upbm affinity estimate (log intensity, higher = more binding, comparable within an allelic series)"
same,binding signal,ALX4 [4],"8.01 upbm affinity estimate (log intensity, higher = more binding, comparable within an allelic series)"
same,binding signal,VENTX [3],"7.81 upbm affinity estimate (log intensity, higher = more binding, comparable within an allelic series)"
same,binding signal,ALX4 [5],"8 upbm affinity estimate (log intensity, higher = more binding, comparable within an allelic series)"
same,binding signal,HOXA2 [6],"7.09 upbm affinity estimate (log intensity, higher = more binding, comparable within an allelic series)"
same,binding signal,ALX3 [7],"7.67 upbm affinity estimate (log intensity, higher = more binding, comparable within an allelic series)"
same,binding signal,HOXA2 [8],"10.2 upbm affinity estimate (log intensity, higher = more binding, comparable within an allelic series)"
same,binding signal,ALX3 [9],"7.71 upbm affinity estimate (log intensity, higher = more binding, comparable within an allelic series)"
same,binding signal,ALX3 [10],"7.65 upbm affinity estimate (log intensity, higher = more binding, comparable within an allelic series)"
same,binding signal,ALX3 [11],"7.63 upbm affinity estimate (log intensity, higher = more binding, comparable within an allelic series)"
same,binding signal,HOXA2 [12],"10.3 upbm affinity estimate (log intensity, higher = more binding, comparable within an allelic series)"
same,binding signal,ALX3 [13],"7.62 upbm affinity estimate (log intensity, higher = more binding, comparable within an allelic series)"
same,binding signal,HOXA2 [14],"7.15 upbm affinity estimate (log intensity, higher = more binding, comparable within an allelic series)"
CGTCCAGC,binding signal,VENTX [1],"8.04 upbm affinity estimate (log intensity, higher = more binding, comparable within an allelic series)"
same,binding signal,VENTX [2],"7.65 upbm affinity estimate (log intensity, higher = more binding, comparable within an allelic series)"
same,binding signal,HOXA7 [15],"8.59 upbm affinity estimate (log intensity, higher = more binding, comparable within an allelic series)"
same,binding signal,VENTX [3],"7.81 upbm affinity estimate (log intensity, higher = more binding, comparable within an allelic series)"
same,binding signal,MSX2 [16],"9.63 upbm affinity estimate (log intensity, higher = more binding, comparable within an allelic series)"
same,binding signal,MSX2 [17],"9.6 upbm affinity estimate (log intensity, higher = more binding, comparable within an allelic series)"
same,binding signal,MSX2 [18],"9.74 upbm affinity estimate (log intensity, higher = more binding, comparable within an allelic series)"
same,binding signal,HOXA7 [19],"8.41 upbm affinity estimate (log intensity, higher = more binding, comparable within an allelic series)"
GCCAGGCA,binding signal,VENTX [1],"8.27 upbm affinity estimate (log intensity, higher = more binding, comparable within an allelic series)"
same,binding signal,VENTX [2],"8.55 upbm affinity estimate (log intensity, higher = more binding, comparable within an allelic series)"
same,binding signal,VENTX [3],"8.35 upbm affinity estimate (log intensity, higher = more binding, comparable within an allelic series)"
CGTCGACG,binding signal,VENTX [1],"7.98 upbm affinity estimate (log intensity, higher = more binding, comparable within an allelic series)"
same,binding signal,VENTX [2],"7.91 upbm affinity estimate (log intensity, higher = more binding, comparable within an allelic series)"
same,binding signal,ALX4 [4],"7.89 upbm affinity estimate (log intensity, higher = more binding, comparable within an allelic series)"
same,binding signal,VENTX [3],"8.1 upbm affinity estimate (log intensity, higher = more binding, comparable within an allelic series)"
same,binding signal,ALX4 [5],"7.93 upbm affinity estimate (log intensity, higher = more binding, comparable within an allelic series)"
CCGAATTA,binding signal,VENTX [1],"10.1 upbm affinity estimate (log intensity, higher = more binding, comparable within an allelic series)"
same,binding signal,VENTX [2],"10.6 upbm affinity estimate (log intensity, higher = more binding, comparable within an allelic series)"
same,binding signal,PAX4 [20],"11.8 upbm affinity estimate (log intensity, higher = more binding, comparable within an allelic series)"
same,binding signal,VENTX [3],"9.98 upbm affinity estimate (log intensity, higher = more binding, comparable within an allelic series)"
same,binding signal,PAX4 [21],"12.4 upbm affinity estimate (log intensity, higher = more binding, comparable within an allelic series)"
same,binding signal,HOXB9 [22],"10.1 upbm affinity estimate (log intensity, higher = more binding, comparable within an allelic series)"
same,binding signal,PAX4 [23],"11.8 upbm affinity estimate (log intensity, higher = more binding, comparable within an allelic series)"
same,binding signal,PAX4 [24],"10.4 upbm affinity estimate (log intensity, higher = more binding, comparable within an allelic series)"
same,binding signal,PAX4 [25],"11.1 upbm affinity estimate (log intensity, higher = more binding, comparable within an allelic series)"
same,binding signal,HOXB9 [26],"10 upbm affinity estimate (log intensity, higher = more binding, comparable within an allelic series)"
same,binding signal,PAX4 [27],"10.9 upbm affinity estimate (log intensity, higher = more binding, comparable within an allelic series)"
ACTATTTA,binding signal,VENTX [1],"10.1 upbm affinity estimate (log intensity, higher = more binding, comparable within an allelic series)"
same,binding signal,VENTX [2],"10.6 upbm affinity estimate (log intensity, higher = more binding, comparable within an allelic series)"
same,binding signal,VENTX [3],"10.1 upbm affinity estimate (log intensity, higher = more binding, comparable within an allelic series)"
AGCGATTA,binding signal,VENTX [1],"11.2 upbm affinity estimate (log intensity, higher = more binding, comparable within an allelic series)"
same,binding signal,VENTX [2],"12.3 upbm affinity estimate (log intensity, higher = more binding, comparable within an allelic series)"
same,binding signal,VENTX [3],"11.3 upbm affinity estimate (log intensity, higher = more binding, comparable within an allelic series)"
CGGCCCCA,binding signal,VENTX [1],"8.18 upbm affinity estimate (log intensity, higher = more binding, comparable within an allelic series)"
same,binding signal,VENTX [2],"8.34 upbm affinity estimate (log intensity, higher = more binding, comparable within an allelic series)"
same,binding signal,PAX4 [20],"9.24 upbm affinity estimate (log intensity, higher = more binding, comparable within an allelic series)"
same,binding signal,VENTX [3],"8.08 upbm affinity estimate (log intensity, higher = more binding, comparable within an allelic series)"
same,binding signal,PAX4 [21],"9.19 upbm affinity estimate (log intensity, higher = more binding, comparable within an allelic series)"
same,binding signal,NKX2-6,"9.36 upbm affinity estimate (log intensity, higher = more binding, comparable within an allelic series)"
same,binding signal,PAX4 [23],"9.28 upbm affinity estimate (log intensity, higher = more binding, comparable within an allelic series)"
same,binding signal,PAX4 [24],"9.21 upbm affinity estimate (log intensity, higher = more binding, comparable within an allelic series)"
same,binding signal,PAX4 [25],"9.24 upbm affinity estimate (log intensity, higher = more binding, comparable within an allelic series)"
same,binding signal,PAX4 [27],"9.25 upbm affinity estimate (log intensity, higher = more binding, comparable within an allelic series)"
